Experimental data published in PubChem BioAssay (NCI).
Several values for one entry are separate records, joined by “and”; a condition that tells them apart may be missing. Equal entries are not always repeated. This is part of a sample that, as a whole, favours compounds with a hit. Of some 83,000 tested, about 20% had one in any assay.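 Treatment: one concentration, 48 hours, 96-well format. Scoring: percent growth, with anything below 10 considered active.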 Values without a mark were called inactive. Activity calls are given as the source filed them.

Each compound was assayed on HS 578T breast (assay: NCI-60 one-dose screen, 48 h (100 = growth as untreated, 0 = no growth, -100 = all killed)). Conditions: 10 µM.
Protocol: Growth inhibition of the HS 578T human tumor cell line is measured as a screen for anti-cancer activity. Cells are grown in 96 well plates and exposed to the test compound for 48 hours. Compounds are tested at a single concentration, which is 10^-5 M for most compounds. The reported endpoint is percent growth (GI% or GIPRCNT), where numbers from 0 - 100% represent growth inhibition, and numbers from -100% - 0 represent cell death. For example, a value of 40 represents 60% growth inhibition. A value of 0 means no net growth occurred over the course of the experiment. A value of -40 indicates 40% of cells at the beginning of the experiment died by the end of the experiment. A value of -100 means all cells are dead at the end of the experiment.
NCI-60 Human Tumor Cell Lines Screen was performed using the standard one-dose NCI protocol, which is described in more detail at https://dtp.cancer.gov/discovery_development/nci-60/default.htm.
Compounds with GIPRCNT values below 10 were considered active. Activity score was based on GIPRCNT using the following formula: […]
Score is 0 for GIPRCNT values of 100 or above, 50 for GIPRCNT values of 0, and 100 for GIPRCNT values of -100.
For `COS(=O)(=O)c1ccccc1`, the growth was 110%.
For `Cc1cc(C(C)(C)c2ccc(O)c(C)c2)ccc1O`, the growth was 89.2%.
With `NC(=O)c1cc([N+](=O)[O-])c(Cl)c([N+](=O)[O-])c1` the growth was 106%.
`CS(=N)(=O)CCC(N)C(=O)O` (stereo not given) showed a growth of 104%.
In the case of `C[CH2][Hg][S]c1ccccc1C(=O)O`, the growth is reported as -1.53% (active).
Compound `NNc1ccccc1` has a growth of 109%.
For `Cc1cc([N+](=O)[O-])c2ccccc2[n+]1[O-]`, the growth was 8.5% (active) and -14.4% (active).
`Cc1cc(C)c(C[N+](C)(C)C)c(C)c1C` was tested, and the growth was 0.977% (active).
In the case of `O=[N+]([O-])c1ccc(Br)c([N+](=O)[O-])c1`, the growth is reported as 105%.
`O=C1C=Cc2ccccc2C1=O` was tested, and the growth was 90.9%.
In the case of `COc1ccc(/C=C\[N+](=O)[O-])cc1OC`, the growth is reported as 71.2% and 94.4%.
`COc1ccc(/C=C(\C)[N+](=O)[O-])cc1OC` showed a growth of 65.7%.
For `O=[N+]([O-])c1cc[n+]([O-])c2ccccc12`, the growth was 18.7%.
For `CC(C)c1cc([N+](=O)[O-])cc([N+](=O)[O-])c1O`, the growth was 101%.
`CCOP(=O)(OCC)C(O)c1ccccc1Cl` (stereo not given) was tested, and the growth was 106%.
`CCOP(=O)(OCC)/C(C#N)=C/c1ccc(Br)cc1` showed a growth of 100%.
With `Cc1ccc(NC(=O)CBr)cc1` the growth was 107%.
`CCCCCCCC[N+]12CN3CN(CN(C3)C1)C2` showed a growth of 92.4%.
`COc1cc(/C=C\[N+](=O)[O-])ccc1O` was tested, and the growth was 106% and 94.5%.
In the case of `CC/C(=C/c1ccc(OC)cc1OC)[N+](=O)[O-]`, the growth is reported as 77.6%.
With `COc1cc([C@@H]2c3cc4c(c(O)c3C[C@H]3COC(=O)[C@@H]32)OCO4)cc(OC)c1OC` the growth was -10.6% (active).
With `Oc1ccccc1-c1ccccc1` the growth was 104% and 120%.
Compound `[O-][n+]1ccccc1S` has a growth of 64%.
`CN(CCCl)c1ccc(/C=C/C2=[N+](C)c3ccccc3C2(C)C)cc1` was tested, and the growth was 60.1%.
Work on `N#CCc1ccccc1` yielded a growth of 106%.
Work on `O=[P+](O)c1ccccc1` yielded a growth of 106%.
With `COc1ccc2c(ccc3oc([N+](=O)[O-])cc32)c1` the growth was -7.73% (active).
`O=C1C(=O)c2ccccc2-c2ccccc21` was tested, and the growth was -20.1% (active).
`C=NCC#N` showed a growth of 124%.
In the case of `CC(=O)Nc1c2sscc-2n(C)c1=O`, the growth is reported as -57% (active).
For `COc1cc2c(cc1OC)C13CCN4CC5=CCOC6CC(=O)N2C1C6C5CC43` (stereo not given), the growth was 114% and 96.4%.
`O=[N+]([O-])/C=C/c1ccc(Cl)cc1[N+](=O)[O-]` was tested, and the growth was -6.61% (active).
`COC12C(COC(N)=O)C3=C(C(=O)C(C)=C(N)C3=O)N1CC1C2N1C` (stereo not given) gave a growth of 67.1%.
For `C[C@@H]1C[C@@H]([C@H](O)CC2CC(=O)NC(=O)C2)C(=O)[C@@H](C)C1`, the growth was 7.45% (active).
`COc1cc(/C=C/[N+](=O)[O-])cc(OC)c1OC` was tested, and the growth was 8.36% (active).
`[Cl][Hg][c]1ccc(Cl)s1` was tested, and the growth was 59.1%.
For `COc1ccccc1[As]=[As]c1ccccc1OC` (stereo not given), the growth was -11.6% (active).
`C/C(=C\c1ccc(Cl)c(Cl)c1)[N+](=O)[O-]` was tested, and the growth was 82.8% and 103%.
For `COC1CC2C=C(C)/C=C/C=C/C(=O)NC(c3ccccc3)C/C=C/CCC(O)CC(=O)C2=C1O` (stereo not given), the growth was -51.4% (active).
`CN(C)CC1(N)C(=O)NC(=O)NC1=O` gave a growth of 98.1%.
